Data from PubChem BioAssay (Tox21).
Inconclusive results are not listed. Active and inactive are the calls of the source. Unless noted, calls come from the whole dose curve; as a rule, active = well fitted curve in the direction sought with a large enough effect in the repeat runs; inconclusive = weak or mixed curves; inactive = no such curve, though single readings can be large; an effect the other way counts as inactive or inconclusive. Positions of bridges follow the written chain, without caps; N, C: chain ends. Non-standard residues stand in square brackets, D forms with d. Residues, ends and D or L forms follow the SMILES beside them. hArg = N=C(N)NCCCC[C@H](N)C(=O)O; Mpa = O=C(O)CCS

How the values were obtained:
[1] = qHTS RealTime-Glo MT Cell Viability Assay in HEK293 cells - 8 hour (AID 1224887); note: top concentration of the series differs between compounds; nearly all actives have a fitted effect of over 50% in size
Summary of the method: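 Measured as luminescence from the same continuously cultured HEK293 wells at successive time points (0, 8, 16, 24, 32, 40 h) after compound addition. Reagent present from seeding; dosing at 5 h; incubation 37 C.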

[2] = A CellTox Green Cytotoxicity Assay to monitor cytotoxicity in HEK293 cells - 16 hour (AID 1224888); note: nearly all actives have a fitted effect of over 35% in size
Summary of the method: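 Homogeneous no-lysis format: HEK293 cell suspension mixed with CellTox Green reagent, seeded, incubated 5 h at 37 C/5% CO2, then dosed by pintool with compound in DMSO.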

[3] = qHTS RealTime-Glo MT Cell Viability Assay in HepG2 cells - 0 hour (AID 1224889); note: nearly all actives have a fitted effect of over 50% in size
Summary of the method: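 qHTS, HepG2, 600 cells/well, RealTime-Glo (NanoLuc + prosubstrate) added with cells; 5 h preincubation; DMSO compound addition; 37 C; luminescence at 0/8/16/24/32/40 h.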

[4] = qHTS assay to identify small molecule antagonists of the estrogen receptor alpha (ER-alpha) signaling pathway using the BG1 cell line in the presence of 0.1 nM 17-beta-estradiol - cell viability counter screen (AID 1259241); note: nearly all actives have a fitted effect of over 40% in size
Summary of the method: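 Cytotoxicity counter-screen: live-cell protease activity measured by fluorescence (30 min reagent step) in the same wells. Cells were VM7Luc4E2 with endogenous ER-alpha and ERE-driven luciferase, treated 22 hr at 37C alongside 0.1 nM 17beta-estradiol final.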

[5] = qHTS assay to identify small molecule antagonists of the androgen receptor (AR) signaling pathway using the MDA cell line in the presence of 0.5 nM R1881 - cell viability counter screen (AID 1259242); note: nearly all actives have a fitted effect of over 45% in size
Summary of the method: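 Human breast carcinoma MDA-kb2 cells, cultured without CO2, receive compounds alongside 0.5 nM (final) R1881 agonist. After 16 hr at 37C, viability is taken as live-cell protease signal.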

[6] = biological target: Estrogen receptor (Homo sapiens) (UniProt P03372); test: qHTS assay to identify small molecule antagonists of the estrogen receptor alpha (ER-alpha) signaling pathway using the BG1 cell line in the presence of 0.1 nM 17-beta-estradiol (AID 1259244); note: nearly all actives have a fitted effect of over 50% in size
Summary of the method: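 Seeding of stripped-serum-adapted VM7Luc4E2 cells, 24 h attachment, compound transfer, then 0.1 nM final 17beta-estradiol; after 22 h incubation, ONE-Glo reagent and luminescence reading.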

[7] = qHTS assay to identify small molecule phospholipidosis (PLD) inducers (AID 1259344; active = well fitted curve in the direction sought with a large enough effect; an effect the other way counts as inactive or inconclusive)
Summary of the method: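 Cells (HepG2, 900 per well) attach for 4 h, receive LipidTOX Red and compound together, incubate 24 h at 37 C, are fixed 30 min with paraformaldehyde/Hoechst, then imaged at one site per well.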

[8] = qHTS assay to identify small molecule HDAC inhibitors (AID 1259364);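 note: wild-type HCT-116 cells with endogenous class I/II HDAC activity; top concentration of the series differs between compounds; nearly all actives have a fitted effect of over 45% in size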
Summary of the method: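 After a 2 hr compound incubation (37C, 5% CO2), HCT-116 cells seeded at 1,500/well the day before received HDAC-Glo reagent; signal read as luminescence after 30 min at room temperature.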

[9] = qHTS assay to identify small molecule HDAC inhibitors - cell viability counter screen (AID 1259365); note: series mostly up to about 92 µM; nearly all actives have a fitted effect of over 50% in size
Summary of the method: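 CellTiter-Glo luminescence (30 min, room temperature) reported viability after a 2 h compound exposure at 37 C. Cells: wild-type HCT-116, 1,500 per well, seeded the night before.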

[10] = qHTS assay to identify small molecule agonists of the sonic hedgehog signaling (Shh) pathway - cell viability counter screen (AID 1259366); note: nearly all actives have a fitted effect of over 50% in size
Summary of the method: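 Cytotoxicity counter screen: CellTiter-Fluor reagent added after 23 h compound exposure, then 1 h at 37C and fluorescence read. Cells were 3T3 Gli1-Luc, seeded 2,000 per well and dosed 4 h post-plating.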

[11] = qHTS assay to identify small molecule antagonists of the sonic hedgehog signaling (Shh) pathway - cell viability counter screen (AID 1259367); note: nearly all actives have a fitted effect of over 55% in size
Summary of the method: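 Cytotoxicity was assessed in parallel with Shh reporter activity by measuring live-cell protease fluorescence (CellTiter-Fluor) in NIH/3T3 cells stably carrying Gli1-Luc, treated with compound under conditioned medium stimulation for 23 hr plus 1 hr reagent incubation.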

[12] = qHTS assay to identify small molecule agonists of the sonic hedgehog signaling (Shh) pathway (AID 1259368; calls by dose curve;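 note: NIH/3T3-derived 3T3Gli1-Luc cells carrying a stable Gli1-driven firefly luciferase reporter; series mostly up to about 92 µM; nearly all actives have a fitted effect of over 15% in size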)
Summary of the method: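 Stable NIH/3T3 Gli1-Luc reporter clone; 24 hr cpd exposure after a 4 hr settling period; luminescence endpoint.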

[13] = qHTS assay to identify small molecule antagonists of the sonic hedgehog signaling (Shh) pathway (AID 1259369; calls by dose curve; note: nearly all actives have a fitted effect of over 45% in size)
Summary of the method: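 Gli1 transcriptional reporter (firefly Luc) in NIH/3T3 background, conditioned-medium activated. 24hr exposure, luminescence endpoint.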

[14] = qHTS assay to identify small molecule agonists of the androgen receptor (AR) signaling pathway in the presence of an antagonist - cell viability counter screen (AID 1259379);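 note: MDA-kb2 human breast cancer cells carrying an MMTV luciferase reporter; series mostly up to about 92 µM; nearly all actives have a fitted effect of over 25% in size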
Summary of the method: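 Counter screen for cell viability run in parallel with the AR agonist-mode luciferase assay. MDA-kb2 cells were co-treated with nilutamide (3.0uM final) and compounds, then incubated 16 hr at 37C, and CellTiter-Fluor fluorescence was measured.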

[15] = qHTS assay to identify small molecule agonists of the estrogen receptor beta (ER-beta) signaling pathway - cell viability counter screen (AID 1259380); note: nearly all actives have a fitted effect of over 30% in size
Summary of the method: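 In this qHTS counter screen, HEK293T cells carrying an ER-beta/UAS beta-lactamase reporter, grown in 2% charcoal-stripped FBS, received compound for 16 hr; ATP-based CellTiter-Glo luminescence was then read after 30 min at room temperature.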

[16] = biological target: Androgen receptor (Homo sapiens) (UniProt P10275); test: qHTS assay to identify small molecule antagonists of the androgen receptor (AR) signaling pathway using the MDA cell line in the presence of 0.5 nM R1881 (AID 1259243); note: nearly all actives have a fitted effect of over 50% in size
Summary of the method: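 Cells: MDA-kb2 (MMTV-luc). Stimulus: 0.5 nM R1881. Time: 16 hr, 37C, no CO2. Detection: ONE-Glo luminescence after 30 min at RT.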

[17] = biological target: Estrogen receptor beta (Homo sapiens) (UniProt Q92731); test: qHTS assay to identify small molecule agonists of the estrogen receptor beta (ER-beta) signaling pathway (AID 1259377; active = well fitted activation curve with a large enough effect in the signal ratio in the repeat runs, not every such curve was filed as active; the % refers to the signal ratio)
Summary of the method: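 Ratiometric beta-lactamase FRET read-out came after 2 h substrate loading at room temperature. It followed 16 h compound treatment at 37C of GripTite HEK293T cells carrying a UAS-bla reporter, plated in 2% charcoal-stripped FBS medium.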

[18] = biological target: Estrogen receptor beta (Homo sapiens) (UniProt Q92731); test: qHTS assay to identify small molecule antagonists of the estrogen receptor beta (ER-beta) signaling pathway (AID 1259378; active = well fitted inhibition curve with a large enough effect in the signal ratio in the repeat runs, not every such curve was filed as active; the % refers to the signal ratio)
Summary of the method: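 ER-beta-UAS-bla HEK293T (GripTite) cells in 2% charcoal-stripped FBS medium were preincubated 6 hr at 37C, dosed with compound, then stimulated with 1 nM E2 (final) for 16 hr; beta-lactamase reporter read by B/G FRET fluorescence after 2 hr substrate loading.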

[19] = biological target: Androgen receptor (Homo sapiens) (UniProt P10275); test: qHTS assay to identify small molecule agonists of the androgen receptor (AR) signaling pathway in the presence of an antagonist (AID 1259381; calls by dose curve; note: nearly all actives have a fitted effect of over 15% in size)
Summary of the method: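 AR antagonist background: nilutamide 3.0uM final. Cell line: MDA-kb2, MMTV-driven luciferase, responsive to both AR and GR. Exposure 16hr, 37C, no CO2; ONE-Glo luminescence.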

[20] = A CellTox Green Cytotoxicity Assay to monitor cytotoxicity in HepG2 cells - 8 hour (AID 1224890); note: nearly all actives have a fitted effect of over 45% in size
Summary of the method: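 Fluorescent DNA-binding dye, 600 HepG2 cells/well, 5 h preincubation then compound in DMSO; same plates read at 0–40 h, 37 C.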

Measured: Potency

Sequence of Androgen receptor (Homo sapiens) (P10275 whole entry, looked up): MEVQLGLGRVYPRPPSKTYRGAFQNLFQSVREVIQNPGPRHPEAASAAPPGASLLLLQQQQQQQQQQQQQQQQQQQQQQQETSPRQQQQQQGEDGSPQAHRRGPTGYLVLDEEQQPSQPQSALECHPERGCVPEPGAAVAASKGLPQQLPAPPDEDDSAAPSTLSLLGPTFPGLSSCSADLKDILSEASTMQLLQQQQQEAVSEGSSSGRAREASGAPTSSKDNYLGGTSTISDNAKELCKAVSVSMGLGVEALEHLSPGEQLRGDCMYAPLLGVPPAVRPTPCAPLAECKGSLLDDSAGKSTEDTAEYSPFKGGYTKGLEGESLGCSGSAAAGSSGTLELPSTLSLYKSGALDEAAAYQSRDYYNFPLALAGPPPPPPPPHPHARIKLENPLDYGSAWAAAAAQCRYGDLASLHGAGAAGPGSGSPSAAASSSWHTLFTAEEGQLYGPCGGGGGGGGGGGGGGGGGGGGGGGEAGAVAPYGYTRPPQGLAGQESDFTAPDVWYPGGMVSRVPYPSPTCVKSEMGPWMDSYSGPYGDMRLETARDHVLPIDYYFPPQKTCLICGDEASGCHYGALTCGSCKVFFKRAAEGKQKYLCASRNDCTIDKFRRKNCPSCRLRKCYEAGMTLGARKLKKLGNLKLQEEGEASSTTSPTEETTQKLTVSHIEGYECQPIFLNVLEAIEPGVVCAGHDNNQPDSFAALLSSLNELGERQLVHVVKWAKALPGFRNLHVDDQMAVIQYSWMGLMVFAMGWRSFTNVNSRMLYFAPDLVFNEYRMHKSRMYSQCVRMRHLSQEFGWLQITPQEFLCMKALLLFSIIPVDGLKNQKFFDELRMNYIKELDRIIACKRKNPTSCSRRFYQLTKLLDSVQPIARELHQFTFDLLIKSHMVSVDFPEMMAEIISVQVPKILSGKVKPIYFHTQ
Sequence of Estrogen receptor beta (Homo sapiens) (Q92731 whole entry, looked up): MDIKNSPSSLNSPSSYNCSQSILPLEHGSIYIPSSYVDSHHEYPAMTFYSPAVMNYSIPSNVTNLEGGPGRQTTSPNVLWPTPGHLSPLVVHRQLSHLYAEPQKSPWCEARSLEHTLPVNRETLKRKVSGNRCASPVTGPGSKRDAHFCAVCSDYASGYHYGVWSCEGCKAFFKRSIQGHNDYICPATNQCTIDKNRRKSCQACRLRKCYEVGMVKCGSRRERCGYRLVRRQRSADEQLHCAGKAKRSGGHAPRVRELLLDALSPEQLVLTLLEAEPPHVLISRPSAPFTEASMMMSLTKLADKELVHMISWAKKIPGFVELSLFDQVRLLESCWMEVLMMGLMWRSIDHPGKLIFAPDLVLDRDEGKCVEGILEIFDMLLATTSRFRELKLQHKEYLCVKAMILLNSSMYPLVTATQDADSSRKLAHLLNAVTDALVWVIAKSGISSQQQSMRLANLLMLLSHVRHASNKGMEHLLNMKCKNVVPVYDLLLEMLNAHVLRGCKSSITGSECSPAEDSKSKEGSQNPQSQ
Sequence of Estrogen receptor (Homo sapiens) (P03372 whole entry, looked up): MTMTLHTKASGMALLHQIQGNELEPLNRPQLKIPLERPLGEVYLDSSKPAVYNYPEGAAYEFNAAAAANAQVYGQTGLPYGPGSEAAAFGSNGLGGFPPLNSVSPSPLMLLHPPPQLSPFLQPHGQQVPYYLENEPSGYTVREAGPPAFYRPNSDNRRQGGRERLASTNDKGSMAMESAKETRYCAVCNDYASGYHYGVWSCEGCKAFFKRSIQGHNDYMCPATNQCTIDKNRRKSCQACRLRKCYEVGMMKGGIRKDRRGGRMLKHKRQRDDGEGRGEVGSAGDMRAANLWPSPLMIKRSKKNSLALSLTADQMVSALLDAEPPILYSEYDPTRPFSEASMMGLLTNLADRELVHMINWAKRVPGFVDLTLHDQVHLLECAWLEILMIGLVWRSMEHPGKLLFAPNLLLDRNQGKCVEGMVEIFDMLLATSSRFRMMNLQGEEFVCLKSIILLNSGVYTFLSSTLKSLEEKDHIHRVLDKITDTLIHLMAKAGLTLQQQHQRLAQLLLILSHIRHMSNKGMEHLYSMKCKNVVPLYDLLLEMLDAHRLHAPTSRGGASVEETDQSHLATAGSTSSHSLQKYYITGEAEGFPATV

O=C(CCCCC(=O)Nc1c(I)cc(I)c(C(=O)O)c1I)Nc1c(I)cc(I)c(C(=O)O)c1I
inactive: [1] | [2] | [3] | [4] | [5] | [6] | [7] | [8] | [9] | [10] | [11] | [12] | [13] | [14] | [15]

CCCCCCCCCOC(=O)c1ccccc1C(=O)OCCCCCCCCC
inactive: [1] | [2] | [3] | [4] | [5] | [16] | [6] | [8] | [9] | [10] | [11] | [12] | [13] | [17] | [18] | [14] | [15] | [19]

Cc1ccnc(N)c1
inactive: [1] | [2] | [3] | [20] | [4] | [5] | [8] | [9] | [10] | [12] | [13] | [17] | [14] | [15]

Cc1cccc(Cl)c1
inactive: [1] | [2] | [3] | [20] | [4] | [5] | [8] | [9] | [11] | [12] | [13] | [17] | [18] | [14] | [15]

Nc1nc(-c2ccccc2)c(Br)c(=O)[nH]1
inactive: [1] | [2] | [3] | [4] | [5] | [16] | [6] | [7] | [8] | [9] | [10] | [11] | [12] | [13] | [15] | [19]

O/N=C/C=N/O
inactive: [1] | [2] | [3] | [20] | [4] | [5] | [8] | [9] | [10] | [12] | [13] | [17] | [18] | [14] | [15]

NC(=O)[C@@H]1CSSCCC(=O)N[C@@H](CCCCN=C(N)N)C(=O)NCC(=O)N[C@@H](CC(=O)O)C(=O)N[C@@H](Cc2c[nH]c3ccccc23)C(=O)N2CCC[C@H]2C(=O)N1 ([Mpa][hArg]GDWPC-NH2; disulfide 1-7)
inactive: [1] | [2] | [3] | [4] | [5] | [6] | [7] | [8] | [9] | [10] | [11] | [12] | [13] | [14] | [15]

NCc1ccc(S(N)(=O)=O)cc1
inactive: [1] | [2] | [3] | [20] | [4] | [5] | [7] | [8] | [9] | [10] | [12] | [13] | [17] | [14] | [15]

CC(C)NC(=O)c1ccc(C=O)cc1
inactive: [1] | [2] | [3] | [4] | [5] | [16] | [6] | [8] | [9] | [10] | [12] | [13] | [17] | [14] | [15] | [19]
